mHTT CaM bind – mutant huntingtin-calmodulin interaction inhibitors – biochemical, AlphaScreen, primary screen; AlphaScreen His-mHTT/GST-CaM binding, luminescence; inhibition, % at 15 µM; actives 3.6% (n = 190,000); AID 1671202, 2021
Pf apPOL block – Pf-apPOL inhibitors, biochemical, fluorescence. Plasmodium falciparum apicoplast DNA polymerase (apPOL). Recombinant Pf-apPOL, molecular beacon fluorescence, 1.5 h. inhibition, % at 10 µM. actives 0.25% (n = 210,000). AID 1794808, 2022
Large screens that a line does not name were inactive; ! = not active in a repeat. The entries come from a sample that favours hits as a whole. Rule as the data show it: active = inhibition above about 50%; inactive = the rest.

COc1ccc(C(=O)NC(=O)Nc2cccc(C(F)(F)F)c2)cc1OC1CCCC1	none (no result: mHTT CaM bind)
Cc1ccc(C(=O)N2CCC(c3nc(-c4ccncc4)n[nH]3)CC2)s1	none
CCCCNC(=O)C1CC(=O)N(CCc2c[nH]c3ccc(Cl)cc23)C1 (stereo not drawn)	none
Cc1ccc2nc(NC(=O)CSc3ccc(-c4ccco4)nn3)sc2c1	mHTT CaM bind 85, Pf apPOL block 74
Cc1ccc(S(=O)(=O)NCCC2CCN(C(=O)c3ccccc3)CC2)c(C)c1	mHTT CaM bind 53
O=C(CN1C(=O)/C(=C/c2ccccc2F)Sc2ccccc21)NCc1ccccc1Cl	none
COCOCCn1cc(CN2CCS(=O)(=O)N(Cc3ccc(-c4ccc(F)cc4)cc3)C(C)C2=O)nn1 (stereo not drawn)	mHTT CaM bind 62.6
Cc1ccc(C(c2ccc(C)o2)c2cc3c(cc2[N+](=O)[O-])OCCO3)o1	mHTT CaM bind 56
CCC(Sc1nnc2c(n1)[nH]c1ccccc12)C(=O)Nc1cccc(C(C)=O)c1 (stereo not drawn)	mHTT CaM bind 64.8!
Cc1ccccc1C(NC(N)=O)c1ccccc1 (stereo not drawn)	none
Cc1noc(C2CN(S(=O)(=O)C(C)C)CC23CCOCC3)n1 (stereo not drawn)	none
COc1ccccc1-c1nc(C2CCN(C(=O)c3cccc(F)c3)CC2)no1	none
CCC(C(=O)Nc1cc(C)on1)c1ccccc1 (stereo not drawn)	none
CCC(C)C(NC(=O)OCc1ccccc1)C(=O)NCC(=O)O (stereo not drawn)	none (no result: mHTT CaM bind)
COc1ccc(-n2nc3c(c2NC(=O)c2ccc(Br)o2)CS(=O)C3)cc1 (stereo not drawn)	none
Clc1ccc2nc(CSc3nc4ccccc4[nH]3)c(Cl)n2c1	none
COc1ccc(/C=C2/N=C(c3cccc(Br)c3)OC2=O)cc1OC	none
O=c1nc(/C=C/c2ccc(-c3ccc(Br)cc3)o2)cc(C(F)(F)F)[nH]1	mHTT CaM bind 99
COc1ccc(CCCC(=O)NC(C)c2ccccc2)cc1 (stereo not drawn)	none
COc1ccc(C(C)NC(=O)c2cn3cc(Cl)ccc3n2)cc1 (stereo not drawn)	none
O=C(Nc1ccc(N2CCCC2)cc1)c1ccc(Br)o1	mHTT CaM bind 62
CN(Cc1ccco1)S(=O)(=O)c1ccc2[nH]cc(C(=O)O)c(=O)c2c1	none
COc1cc2c(c(OC)c1OC)C(c1ccc(O)cc1)CC(=O)O2 (stereo not drawn)	none
CC(=O)Nc1ccc2c(c1)CCC2	none (no result: mHTT CaM bind)
COc1ccc([C@H]2C=C3CNS(=O)(=O)[C@H]3C[C@H]2OC(=O)c2ccc(Cl)cc2)cc1	mHTT CaM bind 60
CCOC(C)=C(C#N)C(N)=S	none (no result: mHTT CaM bind)
O=CN1CCN(C(=O)c2cccc3c2-c2ccccc2C3=O)CC1	none
Cc1cccc(NC(=O)N2CCc3[nH]cnc3C2c2ccncc2)c1 (stereo not drawn)	none
Cc1cc(C)cc(N2CCN(C(=O)c3ccc(F)cc3)C(C)C2=O)c1 (stereo not drawn)	none
CCc1ccc(O)c(N=Cc2cc(I)ccc2O)c1	mHTT CaM bind 54
O=C(c1ccccc1)c1cc(Cl)ccc1N=Cc1c(O)[nH]c(=O)[nH]c1=O	none
Cc1cnc2c(c1)C(=Nc1ccccc1)c1cc([N+](=O)[O-])ccc1-2	none
Cc1ccccc1OCC(=O)Nc1ccc(Cl)c(-c2nc3ncccc3o2)c1	none
O=C(c1cccs1)N1CCCC(c2ccnc(Nc3cccc(F)c3)n2)C1 (stereo not drawn)	mHTT CaM bind 93
Cc1ccc(NC(=O)Cn2nc(N(C)C)c3ccccc3c2=O)cc1	none
Cc1cc(=O)oc(C)c1C(=O)NCc1ccccn1	mHTT CaM bind 57
COc1cccc(C(=O)N2CCc3c(c(C(=O)NCc4ccc(F)cc4)nn3C)C2)c1	mHTT CaM bind 86
CCCN(Cc1cc(Br)c(OC)cc1OC)CC1CC1	none
COc1ccccc1CC(=O)Nc1ccc2c(c1)OCO2	none
CC1(C)C(C#N)=C(S)NC(=O)C1C#N (stereo not drawn)	none
Cc1ccc(NC(=O)C(C)(C)C)cc1C	none
Cc1nc2c(C(=O)NC3CCCCC3)cnn2c(C)c1Cc1ccccc1Cl	none
O=c1cc(-c2ccccc2)c2ccc(O)c(CN3CCOCC3)c2o1	none
O=c1c(NCCN2CCCC2)nc2ccncc2n1Cc1ccccc1	none
CCCCOc1ccc(C(=O)N(c2ccc(C)c(Cl)c2)C2C=CS(=O)(=O)C2)cc1 (stereo not drawn)	mHTT CaM bind 64
O=C1C(=CC=CC2=C(O)c3ccccc3S2(=O)=O)S(=O)(=O)c2ccccc21	mHTT CaM bind 57 (no result: Pf apPOL block)
C#CCOc1c(Br)cc(/C=C2\C(=O)ON=C2C)cc1OCC	none
COc1ccc2oc(-c3ccc(N=Cc4cccc([N+](=O)[O-])c4O)cc3)nc2c1	none
O=C(c1csc(Nc2ccccc2)n1)N1CCN(c2ccccc2F)CC1	mHTT CaM bind 80
CCOc1ccc(NC(=O)C2CN(S(=O)(=O)c3cccnc3)CC23CCCCC3)cc1 (stereo not drawn)	mHTT CaM bind 52
COc1ccc2nc(NC(=O)C3CC(=O)N(CCc4c[nH]c5ccc(C)cc45)C3)sc2c1 (stereo not drawn)	mHTT CaM bind 85
CC(C)(C)c1ccc(OCC(=O)Nc2ccc3oc(-c4ccncc4)nc3c2)cc1	Pf apPOL block 68
Cc1ccc(NC(=O)C2CC(=O)N(CCc3c[nH]c4ccc(F)cc34)C2)cc1C (stereo not drawn)	none
O=C(c1c[nH]c2ccccc12)N1CCCCC1c1nc(C2CC2)no1 (stereo not drawn)	none
CCC(=O)NC(=O)NC(c1ccccc1)c1ccccc1	none
COc1cc(C)c(C)cc1S(=O)(=O)Nc1cccc(-c2ccc(N3CCCC3)nn2)c1	mHTT CaM bind 77
CN(C)c1ccc(C=NCC2COc3ccccc3O2)cc1 (stereo not drawn)	none
CC1CCN(C(=O)C2c3ccccc3CCN2CC(=O)Nc2ccc(Cl)cc2)CC1 (stereo not drawn)	mHTT CaM bind 62
N#C/C(=C\c1cccc(F)c1)c1nc2ccccc2[nH]1	mHTT CaM bind 100
O=C(NCCNC(=O)c1ccccc1O)c1ccccc1O	none
CC(C)C(=O)N(C)CC(=O)N1N=C(c2ccc(F)cc2)CC1c1ccccc1 (stereo not drawn)	none
CCn1c(=O)c(N2CCCC(C(=O)NC3CCCCCCC3)C2)nc2ccccc21 (stereo not drawn)	mHTT CaM bind 64
Cc1ccc(-c2ncccc2CNC(=O)c2ccc3c(c2)OCO3)cc1	none
O=C(CCSCc1ccccc1F)NCc1cccnc1	none
O=C(CNC1=NCCC1)c1ccc(-c2ccccc2)cc1	mHTT CaM bind 100.0
CC1C(=O)N(c2ccc(Br)cc2)CCN1C(=O)C1CC1 (stereo not drawn)	none
Cc1cc(C)cc(OCCNC(=O)COc2ccc3c(c2)OCO3)c1	none
Cc1cc(O)c2c(c1)OC(=Cc1ccccc1F)C2=O	none
CC(C)(C)C1CC=C2C(C#N)=C(N)C(C#N)(C#N)C(c3ccccc3)C2C1 (stereo not drawn)	none
Cc1nc(-c2cn(C(C)C)c3ncccc23)sc1C(=O)Nc1ccc(F)cc1	mHTT CaM bind 100
O=C(NCc1ccccc1)c1cc(N2C(=O)C=CC2=O)ccc1Cl	none
COc1ccc(C2=NOC(C(=O)N(C)c3ccccc3)C2)cc1OC (stereo not drawn)	none
COc1ccc(C(=O)Nc2nc3n(n2)C(c2ccccc2)C=C(c2ccccc2)N3)cc1 (stereo not drawn)	mHTT CaM bind 61
O=C(COc1ccccc1)NC(c1ccccc1)c1cc(Cl)c2cccnc2c1O (stereo not drawn)	mHTT CaM bind 100.0
Brc1ccc2[nH]c3nc4ccccc4nc3c2c1	none
O=C1CC2(CCN(C(=O)C34CC5CC(CC(C5)C3)C4)CC2)Oc2ccccc21	none
c1ccc(Cn2cnnc2C2CCCN(Cc3ccccn3)C2)cc1 (stereo not drawn)	mHTT CaM bind 94
O=C(Nc1ccccc1N1CCOCC1)c1ccccc1[N+](=O)[O-]	none
CCCc1[nH]nc2c1C1(C(=O)N(CC(=O)O)c3ccccc31)C(C#N)=C(N)O2 (stereo not drawn)	none
N#Cc1c(C(F)(F)F)cc(-c2cccs2)nc1SCC(=O)Nc1ccc([N+](=O)[O-])cc1	Pf apPOL block 64
COC(=O)Cc1nc(NC(=O)c2nc(-c3ccccc3)oc2C)sc1C	none (no result: mHTT CaM bind)
